Source: PubChem BioAssay AID1851 (National Center for Advancing Translational Sciences (NCATS), 2009)
Where “and” joins values, the source holds several entries; their conditions need not be identical. Identical values can stand only once. Screen size: about 16,000 compounds; about 5,100 (32%) were called active. Inconclusive results (about 25%) are left out. Some of the results follow. Unmarked numbers belong to inactive results. Calls come from the whole dose curve; as a rule, active = well fitted curve in the direction sought with a large enough effect; inconclusive = small, poorly fitted or top-dose-only effect, or effect the other way; inactive = no such curve, though single readings can be large or run the other way. Square brackets hold non-standard residues; d marks the D form. Peptide text beside a SMILES is read from it.
% is set by controls: 0 for no effect and ±100 for the full control effect.

These compounds were tested against Cytochrome P450 3A4 (Homo sapiens) (UniProt P08684) (assay: Cytochrome panel assay with activity outcomes). Details: recombinant CYP, pro-luciferin dealkylation, luminescence, p450-cyp3a4; series mostly up to 57.1 µM; activity, negative = inhibition: at the top concentration.
Cytochrome P450 3A4 (Homo sapiens), sequence (P08684 whole entry, looked up): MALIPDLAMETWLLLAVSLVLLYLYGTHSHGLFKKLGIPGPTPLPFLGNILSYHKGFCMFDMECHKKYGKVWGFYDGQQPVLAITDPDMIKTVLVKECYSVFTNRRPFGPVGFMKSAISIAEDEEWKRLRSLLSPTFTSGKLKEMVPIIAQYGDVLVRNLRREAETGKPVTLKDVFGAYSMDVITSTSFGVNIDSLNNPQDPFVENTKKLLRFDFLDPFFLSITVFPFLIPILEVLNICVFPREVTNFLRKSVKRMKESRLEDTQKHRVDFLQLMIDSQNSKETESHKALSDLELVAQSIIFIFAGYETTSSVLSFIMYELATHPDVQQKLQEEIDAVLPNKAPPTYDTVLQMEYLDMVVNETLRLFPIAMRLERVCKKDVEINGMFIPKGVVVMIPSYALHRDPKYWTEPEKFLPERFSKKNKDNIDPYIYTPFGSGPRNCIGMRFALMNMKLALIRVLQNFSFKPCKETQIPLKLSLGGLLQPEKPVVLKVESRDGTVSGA
With `CCOC(=O)N/N=C1/C[C@@H](O)[C@@H](O)[C@@H]2[C@@H]3C(=O)N([C@@H](C)c4ccccc4)C(=O)[C@H]3CC[C@H]12` the “activity, negative = inhibition” value was -23.4% [at 11.4 µM]. For `CCOC(=O)CCN1C(=O)[C@H]2[C@@H]3[C@H](O)[C@H](O)CC(=O)[C@H]3CC[C@H]2C1=O`, the activity, negative = inhibition was -4.78% [at 11.4 µM] and -14.8% [at 11.4 µM]. `Cc1[nH]c2ccccc2c1-c1cc(-c2cc(-c3c(C)[nH]c4ccccc34)on2)no1` was tested, and the “activity, negative = inhibition” value was -5.38% [at 11.4 µM]. `CCc1nnc(NC(=O)CCC(=O)NCc2ccccc2OC)s1` was tested, and the “activity, negative = inhibition” value was -29.3%. For `COc1ccccc1NC(=O)c1sc2ncn(Cc3ccccc3C)c(=O)c2c1C`, the AC50 was 4.47 µM (active). In the case of `Nc1nc(Br)c2ccccc2c1-c1ccc(F)cc1`, the AC50 was 14.1 µM (active). For `Cc1cc(C(=O)CC#N)c(C)n1CC(F)(F)F`, the AC50 was 3.16 µM (active). For `COC(=O)CSc1cc(C(F)(F)F)nc(-c2ccccn2)n1`, the “activity, negative = inhibition” value was 18.3%. In the case of `COc1ccc2c3c([nH]c2c1)[C@@H]1C[C@@H]2[C@@H](C[C@H](O)[C@H](OC)[C@H]2C(=O)O)CN1CC3`, the activity, negative = inhibition was -7.07% [at 25.6 µM]. In the case of `Cn1cccc1C(=O)N1CCC2(CCN(C(=O)Nc3cccc(F)c3)CC2)CC1`, the “activity, negative = inhibition” value was 21.8%. `Cc1cc(C)c(C#N)c(Oc2ccccc2)n1` showed an activity, negative = inhibition of -18.2% [at 11.4 µM]. `CCN1CCN(c2nc(-c3ccccn3)nc3ccccc23)CC1` showed an activity, negative = inhibition of 9.59% [at 2.29 µM]. `N[C@H](CO)C(=O)NCC(=O)O` (H-[dS]-Gly-OH) was tested, and the activity, negative = inhibition was -1.48% [at 11.4 µM]. For `CC1=N[C@@](C)(COC(=O)[C@]2(C)N[C@](C)(CO)CO2)COC1=O`, the activity, negative = inhibition was -22.8% [at 11.4 µM]. In the case of `COc1cccc(-c2cc(C(F)(F)F)n3ncc(S(=O)(=O)c4ccccc4)c3n2)c1`, the AC50 was 3.98 µM (active). For `Cn1c(=O)c2c(ncn2CN2CCN(Cn3cnc4c3c(=O)n(C)c(=O)n4C)CC2)n(C)c1=O`, the “activity, negative = inhibition” value was 3.42% [at 11.4 µM]. With `CCOc1ccccc1Nc1nc(-c2sc(NC(=O)c3ccccc3)nc2C)cs1` the AC50 was 7.94 µM (active). With `CCCN(/C=N/c1sc2c(c1C#N)CCCCC2)CCC` the AC50 was 7.94 µM (active). `CC1=C(C(=O)Nc2ccccc2F)C(c2ccsc2)C2=C(CC(c3ccccc3)CC2=O)N1` (configuration not stated) was tested, and the AC50 was 3.55 µM (active). In the case of `COc1ccccc1OC[C@H](O)COC(N)=O`, the activity, negative = inhibition was -11% [at 25.6 µM]. In the case of `COc1ccc(C2N=C(N)N=C(N)N2c2ccccc2OC)cc1OC` (configuration not stated), the “activity, negative = inhibition” value was -8.43% [at 2.29 µM]. `CC(C)[C@](N)(C(=O)O)c1ccccc1` was tested, and the activity, negative = inhibition was -13.2% [at 11.4 µM]. For `CCCc1cc(=O)oc2cc(OCC(=O)N3CCc4ccccc43)ccc12`, the AC50 was 8.91 µM (active). `O=C(NC(=S)Nc1nc(-c2ccc(Br)cc2)cs1)c1cccnc1` showed an activity, negative = inhibition of -14.3% [at 2.29 µM]. `Cc1onc(-c2c(Cl)cccc2Cl)c1C(=O)N1CCc2ccccc2C1` was tested, and the AC50 was 3.98 µM (active). With `CC(C)(Sc1ccc(CCN(CCCCC2CCCCC2)C(=O)NC2CCCCC2)cc1)C(=O)O` the AC50 was 3.98 µM (active). With `COC(=O)N1CCC2(CC1)CCN(c1ccncc1)CC2` the “activity, negative = inhibition” value was -26.8%. For `CCOC(=O)CCN1C(=O)[C@H]2[C@H]3[C@H](O)[C@H](O)C/C(=N/O[C@@H]4O[C@@H](COC(C)=O)[C@@H](OC(C)=O)[C@@H](OC(C)=O)[C@H]4OC(C)=O)[C@@H]3CC[C@@H]2C1=O`, the activity, negative = inhibition was -20.3% [at 11.4 µM]. In the case of `COc1ccc(NC(=O)N2CCCC3(CCNCC3)C2)cc1`, the AC50 was 25.1 µM (active). `COc1ccc(NC(=O)c2ccc3c(=O)n(Cc4ccco4)c(=S)[nH]c3c2)c(OC)c1` was tested, and the “activity, negative = inhibition” value was -27%. In the case of `Cc1ccc(C2/C(=C(/O)c3ccc(Cl)cc3)C(=O)C(=O)N2CC2CCCO2)o1` (configuration not stated), the “activity, negative = inhibition” value was -22.7%. With `COc1ccc(NC(=O)N2CC3(CCN(C(=O)c4csnn4)CC3)C2)cc1` the “activity, negative = inhibition” value was -19.1%. For `CS(=O)(=O)Nc1cccc(-c2nc(NCc3cccnc3)c3ccccc3n2)c1`, the AC50 was 2 µM (active). In the case of `O=C(NCC1CCCO1)C1CCC(=O)N1CCc1ccccc1` (configuration not stated), the “activity, negative = inhibition” value was -13.8%. `O=C(O)/C=C\c1ccc(O)c(O)c1` gave an activity, negative = inhibition of -6.21% [at 25.6 µM]. `c1cncc(-c2cncnc2NC2CCNCC2)c1` was tested, and the “activity, negative = inhibition” value was -27.5%. For `O=C(/C=C/c1ccc(Cl)cc1)NCCN1CCOCC1`, the “activity, negative = inhibition” value was -23.9%. `COc1ccccc1NC(=O)CCN1C(=O)C2CC=C(Cl)CC2C1=O` (configuration not stated) was tested, and the AC50 was 14.1 µM (active). For `CO[C@H]1C[C@@H]2C[C@H](O)C[C@@H](CC(=O)O[C@@H](/C=C\CC(C)C)C[C@@H]3CC[C@H](C)[C@@H](C1)O3)O2`, the activity, negative = inhibition was -7.29% [at 11.4 µM]. In the case of `Cc1cn2c(-c3ccncc3)nnc2s1`, the “activity, negative = inhibition” value was -17.7%. `Cc1cccc(CCNc2nc3ccccc3n3nnnc23)c1` was tested, and the “activity, negative = inhibition” value was -16.1%. In the case of `CN(C)C(=O)c1ccc(-c2cncnc2NCCc2cnc[nH]2)cc1`, the AC50 was 6.31 µM (active). With `O=C(Nc1ccc2ccccc2c1)[C@H]1C[C@@H]1[C@H](NP(=O)(c1ccccc1)c1ccccc1)c1ccccc1` the AC50 was 2.51 µM (active). Compound `CN(C)CCO[C@@H](c1ccc(Cl)cc1)c1ccccn1` has an activity, negative = inhibition of 2.09% [at 25.6 µM]. `CC(C)c1ccc(C(=O)CC2(O)C(=O)N(CN3CCOCC3)c3ccccc32)cc1` (configuration not stated) was tested, and the AC50 was 8.91 µM (active). For `O=C1C2C3C=CC(C3)C2C(=O)N1/N=C/c1cn(Cc2ccc(F)cc2)c2ccccc12` (configuration not stated), the AC50 was 2.82 µM (active). With `CCOC(=O)Cn1nnc2c(sc3nc4c(c(-c5ccc(Cl)cc5)c32)CCC4)c1=O` the “activity, negative = inhibition” value was 10.9%. For `CN(Cc1ccco1)c1ncnc2ccc(-c3ccc4c(c3)OCO4)cc12`, the AC50 was 2.51 µM (active). Compound `CN1CCC[C@@H](CC2c3ccccc3Sc3ccccc32)C1` has an activity, negative = inhibition of -7.59% [at 25.6 µM]. For `CCN(Cc1ccccc1)Cc1cccc([N+](=O)[O-])c1`, the “activity, negative = inhibition” value was 9.2%. In the case of `CCOC(=O)c1c(-c2ccccc2)nc2ccc(Cl)cn12`, the “activity, negative = inhibition” value was -22.1%. In the case of `CN1CCN(c2ncc3ncc(=O)n(C[C@H]4CCCO4)c3n2)CC1`, the “activity, negative = inhibition” value was 10.6%. In the case of `Clc1ccc(CN2CCCN(Cc3ccc(Cl)cc3)C2c2cc3ccccc3c3ccccc23)cc1`, the activity, negative = inhibition was -6.95% [at 11.4 µM]. `Cc1c(NC(=O)C(C)N2C(=O)c3ccccc3C2=O)c(=O)n(-c2ccccc2)n1C` (configuration not stated) was tested, and the “activity, negative = inhibition” value was -4.89%. In the case of `C[N+](C)(C)CCCCCNCC12CC3CC(CC(C3)C1)C2`, the “activity, negative = inhibition” value was -10.3%. `CCOc1ccc(NC(=O)N2CCC(c3ccc(C)cc3)C2)cc1` (configuration not stated) was tested, and the “activity, negative = inhibition” value was -20.6%. `COC(=O)[C@H]1C[C@@H]1[C@H](NC(=O)Oc1ccc(F)cc1)c1ccccc1` was tested, and the AC50 was 15.8 µM (active). For `CCC(=O)N1CCc2cc(S(=O)(=O)NC(C(=O)NCc3ccc(F)cc3)C(C)C)ccc21` (configuration not stated), the AC50 was 7.08 µM (active). `CCOC(=O)N/N=C1/C[C@@H](O)[C@@H](O)[C@@H]2[C@@H]3C(=O)N(Cc4ccccc4)C(=O)[C@H]3CC[C@@H]12` showed an activity, negative = inhibition of -18.3% [at 11.4 µM]. In the case of `O=C1COc2ccc(OCc3ccc(F)cc3)cc21`, the “activity, negative = inhibition” value was 3%. In the case of `COc1ccc(-n2c(=O)cnc3cnc(N4CCNCC4)nc32)cc1`, the “activity, negative = inhibition” value was -14.3%. Work on `Clc1ccc2c(NCCNC3CCCCC3)ccnc2c1` yielded an activity, negative = inhibition of -5.83% [at 11.4 µM]. With `CCCCCC(=O)Nc1cccc(-c2nc3ncccc3o2)c1` the AC50 was 15.8 µM (active). With `CC1Cc2ccccc2N1C(=O)Cn1c(=O)cc(O)c2ccccc21` (configuration not stated) the AC50 was 25.1 µM (active). `O=C(c1cccc(F)c1)N1CCC[C@@]2(CCN(Cc3ccncc3)C2)C1` was tested, and the AC50 was 3.16 µM (active). For `COc1cccc(/C=N/Nc2nc(N3CCCC3)nc(N3CCCC3)n2)c1O`, the AC50 was 10 µM (active). `CO[C@@H]1COC(=O)[C@H]2CCCN2C(=O)[C@@H](C)COC(=O)CCC[C@H]1C` was tested, and the activity, negative = inhibition was -20.2% [at 11.4 µM]. For `COc1ccc2[nH]cc(CCNc3ncnc4ccc(-c5ccoc5)cc34)c2c1`, the AC50 was 3.98 µM (active). `Cc1cn(CC[C@H](N)C(=O)O)c(=O)[nH]c1=O` was tested, and the activity, negative = inhibition was -9% [at 11.4 µM]. With `O=C(CSc1nc2ccccc2s1)N1c2ccccc2Sc2ccc(C(F)(F)F)cc21` the AC50 was 6.31 µM (active). In the case of `CCCCc1[nH]c(=O)c(C#N)c2c1CCCC2`, the “activity, negative = inhibition” value was 5.05%. With `Cc1cnc(CNc2nc(-c3cccnc3)nc3ccccc23)cn1` the AC50 was 3.98 µM (active). With `Cc1ccc(C(C(=O)NCc2ccco2)N(C(=O)CNC(=O)c2cccs2)c2ccc(C)cc2)cc1` (configuration not stated) the AC50 was 1.12 µM (active). With `C#CCN1C(C)=C(C(=O)OC)[C@@H](c2cccc([N+](=O)[O-])c2)C(C(=O)OCC)=C1C` the AC50 was 3.16 µM (active). With `CC(C)(CN)CN` the activity, negative = inhibition was -13.3% [at 11.4 µM]. For `CC1(C)C(=O)N(CCN2CCC(C(=O)c3ccc(F)cc3)CC2)c2ccccc21`, the AC50 was 15.8 µM (active). With `COc1ncc2nc(-c3ccc(Cl)cc3)c(=O)n(C)c2n1` the AC50 was 25.1 µM (active). With `CCN(CC)C(=O)C(=O)N/N=C/c1cccc(Br)c1` the “activity, negative = inhibition” value was -20.6%. `O=C(Nc1cccc(Br)c1)/C(=C\c1cccnc1)NC(=O)c1ccco1` was tested, and the AC50 was 0.501 µM (active). `COc1ccc(OCC(=O)NNC(=O)c2ccc(-c3ccccc3)cc2)cc1` was tested, and the “activity, negative = inhibition” value was -12.2%. `CCc1ccc(OCC(=O)Nc2ccc(-c3nc4ccccc4o3)c(O)c2)cc1` was tested, and the “activity, negative = inhibition” value was -2.69%. `Cn1c(CCC(=O)Nc2ccc(N3CCOCC3)cc2)nc(=O)c2ccccc21` showed an activity, negative = inhibition of -13.8% [at 11.4 µM]. `O=C(Nc1ccccc1)N1CCCC(c2nc(-c3ccc(F)cc3)no2)C1` (configuration not stated) was tested, and the AC50 was 14.1 µM (active). `O=C(NC(Cc1ccccc1)C(=O)O)/C(=C\c1ccco1)NC(=O)c1ccc(Br)cc1` (configuration not stated) was tested, and the “activity, negative = inhibition” value was 17%. `Cc1cc(C(C)(C)CC(C)(C)C)ccc1OCCOCC[N+](C)(C)Cc1ccccc1` showed an activity, negative = inhibition of -26% [at 25.6 µM]. `Cn1c(=O)c2c(ncn2CC(COCc2ccccc2Cl)OCc2ccccc2Cl)n(C)c1=O` (configuration not stated) was tested, and the AC50 was 7.94 µM (active). In the case of `O=C(c1ccco1)N1CCC[C@@]2(CCN(c3ccccc3)C2)C1`, the AC50 was 12.6 µM (active).
